Assay [1] can be described thus: TOX21_p53_BLA_p2_viability: Viability Assessment in the Tox21 HCT-116 p53 Agonism Beta-lactamase Assay, Phase 2 (AID 2283591).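 Also: actives lower the ATP signal meaning cytotoxicity.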 Put shortly:
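HCT116 p53-bla cells, 4000/well, dosed after 5 h plating (217-fold dilution of DMSO stocks) and incubated 16 h at 37C. Viability taken as cellular ATP by CellTiter-Glo luminescence after 30 min RT; signal loss marks cytotoxicity.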

In assay [2] the target is Cellular tumor antigen p53 (Homo sapiens) (UniProt P04637). Description: TOX21_p53_BLA_p3_ratio: Tox21 HCT-116 p53 Agonism Beta-lactamase Assay, Ratio, Phase 3 (AID 2283596). Put shortly:
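Cells were seeded at 4000/well, rested 5 h at 37C, then dosed with DMSO compound solutions (217-fold dilution) for 16 h. CCF4-AM substrate was loaded for 2 h at room temperature, and the 460/530 nm emission ratio was fitted for gain of signal versus DMSO.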

For assay [3] the target is unchanged. In words: TOX21_p53_BLA_p4_ratio: Tox21 HCT-116 p53 Agonism Beta-lactamase Assay, Ratio, Phase 4 (AID 2283601). Put shortly: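 HCT-116 p53 beta-lactamase reporter cells (4000/well) preincubated 5 h, then compound (217-fold dilution of DMSO stock) for 16 h at 37C. CCF4-AM substrate added 2 h at room temperature; 460/530 nm emission ratio fitted upward versus DMSO.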

A short description of assay [4]: TOX21_p53_BLA_p4_viability: Viability Assessment in the Tox21 HCT-116 p53 Agonism Beta-lactamase Assay, Phase 4 (AID 2283597).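 Also: hits lower the luminescence signal meaning cytotoxicity.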 The method in brief: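 ATP content by CellTiter-Glo luminescence, 30 min RT, read after the beta-lactamase ratio step. Cells: HCT116, 4000/well, compound added after 5 h, exposure 16 h at 37C. Signal loss = reduced viability.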
For assay [5], the target named is Cellular tumor antigen p53 (Homo sapiens) (UniProt P04637). Description: TOX21_p53_BLA_p5_ratio: Tox21 HCT-116 p53 Agonism Beta-lactamase Assay, Ratio, Phase 5 (AID 2283599). Put shortly:
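HCT-116 p53-bla cells (4000/well) plated 5 h, dosed with compound (217-fold DMSO dilution) for 16 h at 37 C; CCF4-AM substrate 2 h at room temperature. Activity is the 460/530 nm emission ratio (405 nm excitation), fitted in gain-of-signal direction versus DMSO.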

The nature of assay [6]: TOX21_p53_BLA_p5_viability: Viability Assessment in the Tox21 HCT-116 p53 Agonism Beta-lactamase Assay, Phase 5 (AID 2283600). The method in brief:
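ATP luminescence (CellTiter-Glo, 30 min, RT) served as the viability read-out, with loss of signal indicating cytotoxicity. Compounds in DMSO were pinned at a 217-fold dilution onto 4000 cells/well and incubated 16 h, 37C.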

The target of assay [7] is Cellular tumor antigen p53 (Homo sapiens) (UniProt P04637). In words: TOX21_p53_BLA_p2_ratio: Tox21 HCT-116 p53 Agonism Beta-lactamase Assay, Ratio, Phase 2 (AID 2283592). Put shortly: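 Readout: blue/green (460/530 nm) FRET emission ratio after 2 h CCF4-AM loading at room temperature, excitation 405 nm. HCT116 p53 bla cells, 16 h compound exposure at 37C, 5% CO2; agonist direction fitted against DMSO baseline.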
Chain of Cellular tumor antigen p53 (Homo sapiens) (P04637 whole entry, looked up): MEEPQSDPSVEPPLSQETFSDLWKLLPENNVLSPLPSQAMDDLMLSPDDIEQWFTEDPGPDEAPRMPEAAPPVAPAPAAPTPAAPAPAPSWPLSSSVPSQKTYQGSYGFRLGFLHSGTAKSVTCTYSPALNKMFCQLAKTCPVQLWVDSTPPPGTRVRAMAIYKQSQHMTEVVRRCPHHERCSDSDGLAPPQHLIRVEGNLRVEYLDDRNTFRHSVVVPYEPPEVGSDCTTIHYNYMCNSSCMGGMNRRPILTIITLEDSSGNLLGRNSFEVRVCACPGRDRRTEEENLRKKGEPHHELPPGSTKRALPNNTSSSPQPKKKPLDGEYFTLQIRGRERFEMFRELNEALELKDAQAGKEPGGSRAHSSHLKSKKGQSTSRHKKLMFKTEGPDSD

The nature of assay [8]: TOX21_p53_BLA_p3_viability: Viability Assessment in the Tox21 HCT-116 p53 Agonism Beta-lactamase Assay, Phase 3 (AID 2283593).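 Also: cells exposed to compound for 16 h before reading.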 Put shortly:
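HCT116 cells, 4000/well, dosed 5 h after plating by pin transfer (217-fold dilution from DMSO stock) and incubated 16 h at 37C, 5% CO2. Viability read as ATP luminescence with CellTiter-Glo after 30 min at room temperature.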

For assay [9], the target named is Thyroid hormone receptor alpha (Rattus norvegicus) + Thyroid hormone receptor beta (Rattus norvegicus) (UniProt P18113+P63059). Description: TOX21_TR_LUC_GH3_Antagonist_Followup: Tox21 GH3 Thyroid Hormone Receptor Antagonism Luciferase Follow-Up Assay (AID 2283942). The method in brief: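 Luminescence read-out (ONE-Glo, 30 min at room temperature) in GH3 reporter cells challenged with 1.0 nM T3 final. Compounds ran at 92 uM to 5nM over 15 concentrations for 24 h; DMSO served as negative control and baseline.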

The target in assay [10] is THRB (gene 7068) (UniProt P10828). Description: TOX21_TRB_BLA_Antagonist_Followup_ratio: Tox21 Thyroid Hormone Receptor beta Antagonism Beta-lactamase (BLA) Follow-Up Assay, Ratio (AID 2283958). Put shortly: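 Read-out: blue/green (460:530 nm) ratio of cleaved to uncleaved CCF4-AM after 2 h at room temperature, fitted against DMSO baseline. HEK293T UAS-bla cells carrying GAL4-human TRβ LBD were exposed 18 h, 37C/5% CO2.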
Chain of THRB (gene 7068) (P10828 whole entry, looked up, the tested form may be a part): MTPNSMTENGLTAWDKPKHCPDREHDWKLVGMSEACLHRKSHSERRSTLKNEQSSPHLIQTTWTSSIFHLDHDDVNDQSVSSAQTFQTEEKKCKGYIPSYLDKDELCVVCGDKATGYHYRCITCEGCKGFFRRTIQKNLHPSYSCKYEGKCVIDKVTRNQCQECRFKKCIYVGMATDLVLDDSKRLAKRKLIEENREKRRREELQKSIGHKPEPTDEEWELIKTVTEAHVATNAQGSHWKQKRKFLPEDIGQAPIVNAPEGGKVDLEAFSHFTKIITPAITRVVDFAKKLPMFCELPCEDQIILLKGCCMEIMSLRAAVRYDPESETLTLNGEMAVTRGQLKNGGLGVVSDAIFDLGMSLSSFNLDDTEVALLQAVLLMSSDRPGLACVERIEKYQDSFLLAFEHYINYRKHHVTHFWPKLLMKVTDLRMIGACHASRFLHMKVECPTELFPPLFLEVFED

For assay [11] the target is unchanged. Description: TOX21_TRB_COA_Antagonist_Followup_ratio: Tox21 Thyroid Hormone Receptor beta Antagonism through Coactivator Recruitment Follow-Up Assay, Ratio (AID 2283967). Put shortly: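 GST-TRb LBD 5.0 nM + 0.10% BSA, compound added; fluorescein-SRC-2 peptide 200 nM, Tb-anti-GST Ab 2 nM. TR-FRET, ex 340 / em 520:495 ratio. Norm: DMSO 0%, T3 100%.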

Each structure is given as a SMILES string. Records with an inconclusive call do not appear. Calls of active or inactive are those of the source. The calls were made as follows: active = hit-call score of the fitted dose curve at least 0.9, where 1 is the maximum; inconclusive = response in the unintended direction; inactive = score below 0.9.

As for `CN(C)C(=O)Oc1cc(OC(=O)N(C)C)cc(C(O)CNC(C)(C)C)c1` (stereo not given), the molecule was classed as inactive in assay [1], in assay [2] and in assay [3].

As for `CCN(CC)CCOC(=O)C(C)(c1ccccc1)c1ccccc1`, the outcome in assay [1], in assay [4] and in assay [5] was inactive.

By AC50 is commonly meant the concentration at which the activity in the assay is half-maximal. `CC(=O)O[C@H]1C[C@H](O[C@H]2[C@@H](O)C[C@H](O[C@H]3[C@@H](O)C[C@H](OC4CC[C@@]5(C)C(CC[C@@H]6[C@@H]5CC[C@]5(C)[C@@H](C7=CC(=O)OC7)[C@@H](O)C[C@]65O)C4)O[C@@H]3C)O[C@@H]2C)O[C@H](C)[C@H]1O[C@@H]1O[C@H](CO)[C@@H](O)[C@H](O)[C@H]1O` (stereo not given in full): the concentration at half-maximal activity (AC50) in assay [1] is 463 nM (active); in assay [4] it was 582 nM (active); in assay [6] it was 473 nM (active).

Take `Oc1ccc2c3c1O[C@H]1[C@@H](O)C=C[C@H]4[C@H](C2)NCC[C@@]341`: the result in assay [7], in assay [8], in [2], in assay [4], in [5] and in [6] was inactive.

On to `c1ccc(CN2CCNCC2)cc1`, for which the outcome in [1] and in [5] was inactive.

As for `CCCBr`, the molecule was classed as inactive in [1], in assay [4] and in [5].

For `CCN(C(C)=O)c1cccc(-c2ccnc3c(C#N)cnn23)c1`, the call in [1], in assay [5], in assay [6] and in assay [3] was inactive.

Consider `N#CNC#N`, for which the result in assay [1], in assay [4], in assay [6] and in assay [3] was inactive.

Take `[O]=[Cr](=[O])([OH])[O][Cr](=[O])(=[O])[OH]`: the concentration at half-maximal activity (AC50) in [1] was 15.1 µM (active) [middle of 4 runs]; in assay [4] it was 18.4 µM (active) [middle of 4 runs]; in assay [5], 13.2 µM (active) [middle of 4 runs]; in assay [6], 28.1 µM (active) [middle of 4 runs]; in assay [3], 13.6 µM (active) [middle of 4 runs].

For `O=C(Cl)c1ccccc1`, the outcome in assay [7], in assay [8], in assay [2], in assay [4], in assay [5] and in assay [6] was inactive. The outcome in [3] was inactive.

Take `ClC=CCl`: the outcome in [7], in [8], in assay [2], in [4], in [5] and in assay [6] was inactive. Besides, in [3], the outcome was inactive.

Consider `C[C@]12CC[C@H]3[C@@H](CCC4=C(Cl)C(=O)CC[C@@]43C)[C@@H]1CC[C@@H]2O`, for which the outcome in [7], in assay [8], in [2], in assay [4], in assay [5] and in assay [6] was inactive. The result (in [3]; in assay [9]; with THRB (gene 7068) [10]; in the assay with THRB (gene 7068) [11]) was inactive.

`N#CSCc1ccccc1`: the AC50 in [7] was 80.2 µM (active); in assay [2], 30.7 µM (active). Also, the call in assay [8], in [4], in [5] and in [3] was inactive.

For `CNc1ccc(C(=O)CC(O)CCC(C)C2OC(=O)CC(O)CC(=O)CC(O)CC(O)CC(O)CC(O)CC3(O)CC(O)C(C(=O)OC)C(CC(O[C@@H]4O[C@H](C)[C@@H](O)[C@H](N)[C@@H]4O)/C=C/C=C/C=C/C=C/C=C/C=C/C=C/C2C)O3)cc1` (stereo not given in full) (tested in a mixture with another compound), the AC50 in assay [7] is 37.8 µM (active). The molecule was called inactive in [8], in assay [2], in assay [4], in [6] and in assay [3].

Take `CCOC(=O)C(Cl)C(C)=O` (stereo not given): the outcome in [7], in assay [8], in [2], in [5], in assay [6] and in assay [3] was inactive.

`CC=CCC#N`: the outcome in assay [7], in assay [8], in assay [2], in assay [5] and in [3] was inactive.
